From the supplement of paper PMC12632987

B1: usp_38_diff_out_17_26_241 (protein)
chain: SMEERRKEAEELLRRLEEETEKALEEIEKLIEEGKFEEARKLLDEAVDYATETATRILELAADDPELMDRALAVIGRIFDRLAEAYRRLEEARRRAEEEA
B2: usp_38_diff_out_17_35_245 (protein)
chain: SLEEKERELLERTRRAAEEALRRARELLEAAKADPSQIDRYLAEARAVLDRFLAEAADILIEAAKLEIDAEVLQEIGDIIDRASDELQAILDELEALKAA
B3: usp_38_diff_out_18_121_251 (protein)
chain: EAKKVAEEALKAAKEATKLAKELLKAIKEGKWEKAEKLDKELDKKIKEFGRLYQELRDLRSEDPEQTKPLLKEVEKEGDKMIDIYNEAGTALFLAEAERQ
B4: usp_38_diff_out_17_26_242 (protein)
chain: EAEERRREARERLERLREETERALEEIDRLIAEGKFEEARKLLEETVRKATEEMTEILELAADDPELMEEALRAWDEISDRLAARYRELQAAIAAAKAAA
B5: usp_38_diff_out_18_121_250 (protein)
chain: DGEELLRRLREALRRAEEKLRELEELLERAEEVSLEELRAALDAAADALGEAAALLREARRRLGPEYREELEEAERRLDELVDRYTELGTRLFLLEAERQ
B6: usp_38_diff_out_18_14_255 (protein)
chain: SEELEKATISNLNSLKEDVKKDTERVIKLLEKNKDDPERVKRITERANRNLAGVRTYAEEVLKEAEEKGWEEVKKAAEELLKTVDEAKKKIEEKVKEVLA
B7: usp_38_diff_out_17_60_246 (protein)
chain: SAEAEKIIKELEERLEELEKRLKELEKEFKKAKAAGDKAKLEALAKEAQALLDEIADLLVELAKNSEIIDPETFLELADRASELADRAFALLKEIQKELA
B8: usp_38_diff_out_18_121_254 (protein)
chain: KAEELAKKALELAEEIEKLSKELLKAIKEGNKEKAEELRKKLDEKIRELGRLYQELRDLHAENPHETRELLKEVNEKANKAIDEREKAETAYFEFLAEQE
B9: usp_38_diff_out_18_121_249 (protein)
chain: NPEELLEELRRALEEARRALEELEKLLENREEVSLEELREALRRAADALGRAAALLREARRRIGPEYREEIERAEKELDELVDRYTELGRELFLLEAERE
B10: usp_38_diff_out_17_26_244 (protein)
chain: SAEERNKKARELLEELKREAEKGLEEIRKLIEAGKFEEARKKLDELVTEVTERMLEILELAADNPELMEEALAAYDEISDAIAAAYRELQEARRAAAAAA
B11: usp_38_diff_out_18_14_257 (protein)
chain: SKELTEATISNLKSLKEDVKEDTERVIRLLEKNKDDPERVKRIYERAKRNLAGVEKYAKEVLKEAKENGDEELAKAAEELLKAVEEARERIEEEVKRVLA
B12: usp_38_diff_out_17_60_247 (protein)
chain: SAEAEEIIERLKKRLEELEKRLEELEKRFEEAKKKGDKEELEKLLKEAKELIDEIADLLVELAKNSELIDPETFLELADRASELADRAFKLKQEIEKELA
B13: usp_38_diff_out_17_26_243 (protein)
chain: SAEEKRKKARELLKKLKEESEKALEEIKKLIKEGKFEEAEKLLEETVKKVTETTLEILELAADDPELVEEVLEAYDEISDKLAQAYKELQKAKKEAAAKA
B14: usp_38_diff_out_18_121_253 (protein)
chain: EAEKLAEEALKLAEKLKELSEELLKAIKEGDLEKAEKLKKEMEELLKELGRKYLELRDLRAEHPEETKELLKEVEKKANEAIDKYEKAERAYFEFLAEQA
B15: usp_38_diff_out_18_14_256 (protein)
chain: SEELTKAEISNLESLKKSVKEDTERVIRLLEKNKDDPERVKRIYERAQRNLAGVETYAKEVLERAKKEGDEELAKAAEELLKEIEEARKRIEEKVKEVLA
B16: usp_38_diff_out_17_60_248 (protein)
chain: SAEAEAIIARLEARLEELERRLEELERRFEEAERRGDKAELEELLKELDELLGEIADLLVELAKNSELIDPETFLRLADRASELADRAFALRQRVQQALA

Molecular target: T1, USP38, Q8NB14
T1 chain: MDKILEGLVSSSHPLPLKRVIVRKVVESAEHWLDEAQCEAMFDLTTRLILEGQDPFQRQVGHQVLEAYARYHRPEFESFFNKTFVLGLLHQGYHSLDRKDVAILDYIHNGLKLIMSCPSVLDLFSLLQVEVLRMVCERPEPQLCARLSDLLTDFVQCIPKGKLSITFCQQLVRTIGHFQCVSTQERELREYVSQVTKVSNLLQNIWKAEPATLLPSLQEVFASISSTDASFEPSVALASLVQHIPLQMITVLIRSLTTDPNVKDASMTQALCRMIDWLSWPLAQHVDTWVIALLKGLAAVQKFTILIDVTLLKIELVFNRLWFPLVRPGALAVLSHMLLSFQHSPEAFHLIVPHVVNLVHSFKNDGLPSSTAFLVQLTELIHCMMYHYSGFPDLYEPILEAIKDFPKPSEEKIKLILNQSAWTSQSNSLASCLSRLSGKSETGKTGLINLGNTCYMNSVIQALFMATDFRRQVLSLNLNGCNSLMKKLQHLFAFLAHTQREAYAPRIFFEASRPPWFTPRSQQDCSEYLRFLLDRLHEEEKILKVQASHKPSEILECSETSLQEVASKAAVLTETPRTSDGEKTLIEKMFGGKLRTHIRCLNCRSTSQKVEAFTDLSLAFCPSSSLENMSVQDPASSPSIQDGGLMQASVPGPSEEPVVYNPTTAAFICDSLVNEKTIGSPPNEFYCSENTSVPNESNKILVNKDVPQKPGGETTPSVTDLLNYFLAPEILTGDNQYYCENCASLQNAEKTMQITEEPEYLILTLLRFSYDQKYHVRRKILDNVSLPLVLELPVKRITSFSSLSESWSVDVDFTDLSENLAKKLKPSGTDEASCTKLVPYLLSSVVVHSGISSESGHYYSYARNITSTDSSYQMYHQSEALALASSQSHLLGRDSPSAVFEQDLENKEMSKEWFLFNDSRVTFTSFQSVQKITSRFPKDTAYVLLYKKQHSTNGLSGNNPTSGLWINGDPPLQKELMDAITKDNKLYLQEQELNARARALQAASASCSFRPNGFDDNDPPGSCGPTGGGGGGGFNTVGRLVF
Assay: median log2 fold change of GCK-ALFA target abundance (FLAG IP / Myc IP barcode read proportion) (log2 ratio); each designed protein is fused to an ALFA-tag nanobody in HEK293 cells to bring the named protein to FLAG-tagged glucokinase (GCK); Myc marks an untargeted standard; higher = target protein stabilised (more abundant)
Conditions: target protein: 3xFLAG-MCP-GCK-ALFA reporter; HEK293 landing pad (RPLP)
Outline: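 An ALFA-nanobody-fused binder library was recombined into HEK293 landing-pad cells and induced with 2 μg mL^−1 doxycycline. Cells were transfected with a plasmid expressing a FLAG-tagged target and a Myc-tagged standard. After 48 h, lysates underwent anti-FLAG and anti-Myc immunoprecipitation, and circular RNA barcodes were reverse transcribed, amplified and sequenced. Target abundance is the per-binder median log2 ratio of FLAG to Myc barcode read proportions. Barcodes needed ≥10^−7 proportion in both replicates, binders ≥3 barcodes per replicate, and a 10^−6 pseudocount was added; the two replicates were pooled.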

With B1 as the binder, how does the “median log2 fold change” value read?
Its value is -0.00366.

How did the “median log2 fold change” value turn out when B2 was run?
Its value is 0.015.

Which “median log2 fold change” value does the source give for B3 here?
The value was -0.563.

With B4 as the binder, how does the “median log2 fold change” value read?
Its value is 0.467.

B5 was tested. Which “median log2 fold change” value did it give?
Its value is -0.109.

How did the “median log2 fold change” value turn out when B6 was run?
The value was 0.0514.

With B7 as the binder, how does the “median log2 fold change” value read?
The value was -0.51.

How did the “median log2 fold change” value turn out when B8 was run?
Its value is -0.478.

With B9 as the binder, how does the “median log2 fold change” value read?
Its value is -0.0715.

Which “median log2 fold change” value does the source give for B10 here?
Its value is -0.152.

For B11, which “median log2 fold change” value is on record?
Its value is 0.0724.

With B12 as the binder, how does the “median log2 fold change” value read?
The value was 0.108.

How did the “median log2 fold change” value turn out when B13 was run?
Its value is -0.0758.

B14 was tested. Which “median log2 fold change” value did it give?
Its value is -1.1.

How did the “median log2 fold change” value turn out when B15 was run?
Its value is 0.00955.

Which “median log2 fold change” value does the source give for B16 here?
Its value is -1.11.
